Reference: PubChem BioAssay (NCATS)
Results filed as inconclusive are left out. A call without a number means that no potency is given here. Calls of active or inactive are those of the source. Calls come from the whole dose curve; as a rule, active = well fitted inhibition curve with a large enough effect; inconclusive = small, poorly fitted or top-dose-only effect; inactive = flat fitted curve, though single readings scatter.

The compounds below were run against Calcium and integrin-binding protein 1 (Homo sapiens) (UniProt Q99828) (assay: Primary qHTS for Identification of Calcium Integrin Binding Protein 1 (CIB1) Competitor (AID 1508620;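 note: GST tagged CIB1 binding a fluorescein labelled alphaIIb integrin peptide tracer; top concentration of the series differs between compounds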)). Conditions: CIB1-GST / FITC-alphaIIb peptide fluorescence polarization; series mostly up to 114 µM.
Calcium and integrin-binding protein 1 (Homo sapiens), sequence (Q99828 whole entry, looked up): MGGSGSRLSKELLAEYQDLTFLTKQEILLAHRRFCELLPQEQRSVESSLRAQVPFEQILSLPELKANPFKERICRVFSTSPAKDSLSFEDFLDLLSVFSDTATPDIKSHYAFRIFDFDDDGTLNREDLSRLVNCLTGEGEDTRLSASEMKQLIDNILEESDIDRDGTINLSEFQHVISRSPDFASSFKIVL
Method in brief: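 Fluorescence polarization competition: CIB1-GST (1 uM final) preincubated with compound 15 min at room temperature, then FITC-labeled alphaIIb peptide (100 nM final) added for another 15 min. Polarization read at Ex 480/Em 540.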

SMILES	Potency
CC(=O)OC(C)(C)/C=C/C(=O)[C@](C)(O)[C@H]1C(O)C[C@@]2(C)[C@@H]3CC=C4[C@@H](C=C(O[C@@H]5O[C@H](CO)[C@@H](O)[C@H](O)[C@H]5O)C(=O)C4(C)C)[C@]3(C)C(=O)C[C@]12C (stereo partly drawn)	inactive
COc1ccc2cc(-c3cc(-c4cc(Cl)cc(Cl)c4)nn3C(C)c3ccc(C(=O)NCCC(=O)O)cc3)ccc2c1 (stereo not drawn)	inactive
O=C(NO)c1cnc(N2CCN(S(=O)(=O)c3ccc4ccccc4c3)CC2)nc1	inactive
C=C1C(=O)O[C@@H]2/C=C(\CO)CC/C=C(/C=O)C[C@H](O)[C@@H]12	inactive
Cc1cccc(N2CCN(C(=O)c3cc(S(=O)(=O)N(C)C)ccc3N3CCCC3)CC2)c1C	inactive
COc1cc(F)c(F)c(Nc2ccc(I)cc2F)c1NS(=O)(=O)C1(CC(O)CO)CC1 (stereo not drawn)	inactive
O=C1Nc2ccccc2-c2nc3ccccc3c(=O)n2-c2c(O)cccc21	inactive
COc1ccc(C#Cc2ccc(C(=O)N3CCC[C@@H](CO)C3)cc2)cc1	inactive
C=CC1(C)CC(O)C(C(=C)C(=O)OC)C(O)C1C(=C)CO (stereo not drawn)	inactive
C=C1C(OC2OC(CO)C(O)C(O)C2O)CC2C(C)(C)C(O)CCC2(C)C1CC/C(C)=C\COC(=O)CC(=O)O (stereo not drawn)	inactive
Cc1ccc(O)cc1Nc1ccnc(Nc2cccc(C(N)=O)c2)n1	inactive
CC(O)C(C)n1ncn(-c2ccc(N3CCN(c4ccc(OCC5COC(Cn6cncn6)(c6ccc(Cl)cc6Cl)O5)cc4)CC3)cc2)c1=O (stereo not drawn)	inactive
C=C1C(=O)OC2CC3(C)C(O)C(=O)C=C(C)C3CC12 (stereo not drawn)	inactive
